Rows were chosen to be rich in hits. Some 12% of all compounds tested hit in one or more screens of this group.
G9a block: qHTS Assay for Inhibitors of Histone Lysine Methyltransferase G9a | Histone-lysine N-methyltransferase EHMT2 (Homo sapiens), Q96KQ7 | G9a H3K9 monomethylation, AlphaScreen, 2 h | Potency, µM (doses to about 102 µM), without a hit: at the highest dose activity, negative = inhibition, usual class: inhibitors | 350,000 compounds, 8.8% hits | AID 504332, 2011; note: potency is the fitted concentration of half-maximal effect; % is set by controls: 0 for no effect and ±100 for the full control effect; nearly all actives have a fitted effect of over 75% in size
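G9a (20 nM) preincubated 15 min RT with compounds, then 500 nM biotinylated H3K9 peptide and 20 uM SAM added; 2 h RT reaction. Monomethyl-H3K9 product detected by AlphaScreen with anti-H3K9me1 antibody, streptavidin donor and anti-rabbit IgG acceptor beads.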
JMJD2A Tudor inh: qHTS Assay for Inhibitors of JMJD2A-Tudor Domain | Lysine-specific demethylase 4A (Homo sapiens), O75164 | AlphaScreen JMJD2A-Tudor / H3K4me3 peptide binding | Potency, µM (highest dose often 114 µM), inactives show at the highest dose activity change, negative = inhibition, most hits filed as inhibitors | 390,000 compounds, 4.4% hits; note: potency is the fitted concentration of half-maximal effect; % is set by controls: 0 for no effect and ±100 for the full control effect; nearly all actives have a fitted effect of over 50% in size
Sfp PPTase inh: qHTS Assay for Inhibitors of Bacillus subtilis Sfp phosphopantetheinyl transferase (PPTase). 310,000 compounds, 3.5% hits. Biochemical Sfp PPTase activity, qHTS. 4'-phosphopantetheinyl transferase ffp (Bacillus subtilis), Q9F4F7. Potency, µM, for inactives: largest response in the series, negative = inhibition, hits mostly inhibitors;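 note: the enzyme is Sfp with the accession as filed and its product quenches rhodamine fluorescence; potency is the fitted concentration of half-maximal effect; 0% = enzyme reaction without inhibitor and -100% = no enzyme wells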
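Reaction rates are the 30-min fluorescence difference (ex 525, em 598 nm) in wells containing 15 nM Sfp, 5 uM rhodamine-CoA and 12.5 uM BHQ-2-YbbR at pH 7.6 with 10 mM MgCl2.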
BAZ2B block: qHTS Assay for Inhibitors of BAZ2B; Bromodomain adjacent to zinc finger domain protein 2B (Homo sapiens), Q9UIF8; AlphaScreen BAZ2B-H3K14Ac peptide displacement; Potency, µM (doses to about 114 µM), inactives show top-dose activity change, negative = inhibition, usual class: inhibitors; 360,000 compounds, 4.4% hits; AID 504333, 2011; note: potency is the fitted concentration of half-maximal effect; % is set by controls: 0 for no effect and ±100 for the full control effect; nearly all actives have a fitted effect of over 60% in size
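BAZ2B 50 nM plus b-H3(5-23)K14Ac 50 nM, PBS pH 7.4/0.01% Tween-20, 30 min RT; compound added (max 110 uM), 30 min RT; streptavidin donor/Ni-chelate acceptor beads 10 ug/mL final, 20 min dark; AlphaScreen read.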
HP1b binding inh: HTS for Inhibitors of HP1-beta Chromodomain Interactions with Methylated Histone Tails; AlphaScreen HP1-beta / biotin-H3K9me3 peptide binding; Potency, µM (titrated, usually from 114 µM), for the others: at the highest dose activity change, negative = inhibition, usual class: inhibitors; AID 540317, 2011; 390,000 compounds, 0.56% hits; note: potency is the fitted concentration of half-maximal effect; nearly all actives have a fitted effect of over 70% in size
Target sequence (P83916 whole entry, looked up): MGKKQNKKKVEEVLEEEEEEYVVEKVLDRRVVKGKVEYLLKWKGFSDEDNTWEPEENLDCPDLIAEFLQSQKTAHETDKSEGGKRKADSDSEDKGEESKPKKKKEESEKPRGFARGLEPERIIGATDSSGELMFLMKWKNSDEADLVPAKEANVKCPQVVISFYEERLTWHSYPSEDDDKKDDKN
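AlphaScreen: HP1-beta (50 nM) preformed 30 min with biotin-H3(1-18)K9me3 peptide (50 nM) in PBS pH 7.4, 0.01% Tween-20. Compound added for 30 min at RT, then streptavidin donor/nickel chelate acceptor beads (10 ug/mL) for 30 min.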
JMJD2E inh-1: Inhibitors of Human Jumonji Domain Containing 2E (JMJD2E): 8HQs - Round 1; JMJD2E demethylase, FDH-coupled NADH fluorescence; shares compounds with BAZ2B block; 130 compounds, 89% hits; Potency, µM (titrated, usually from 57 µM), for inactives: top-dose activity, negative = inhibition, actives largely listed as inhibitors
Target sequence (B2RXH2 1-337 limits assumed): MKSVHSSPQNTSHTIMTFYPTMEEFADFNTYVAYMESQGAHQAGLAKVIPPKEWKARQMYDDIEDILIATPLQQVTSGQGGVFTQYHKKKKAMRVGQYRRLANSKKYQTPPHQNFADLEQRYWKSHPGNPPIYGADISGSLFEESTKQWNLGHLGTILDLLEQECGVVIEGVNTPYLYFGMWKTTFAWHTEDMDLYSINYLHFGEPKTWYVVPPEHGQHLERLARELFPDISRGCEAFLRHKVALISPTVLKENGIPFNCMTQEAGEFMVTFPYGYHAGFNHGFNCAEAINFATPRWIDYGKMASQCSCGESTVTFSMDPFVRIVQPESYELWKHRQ
JMJD2E inh-2: Confirmation qHTS Assay for Inhibitors of Human Jumonji Domain Containing 2E (JMJD2E) | shares compounds with JMJD2A Tudor inh | Recombinant JMJD2E, FDH-coupled NADH fluorescence (FDH is formaldehyde dehydrogenase) | Potency, µM (top dose mostly 56.8 µM), inactives show at the top dose activity change, negative = inhibition, most hits filed as inhibitors | 140 compounds, 93% hits | AID 2677, 2010
FDH counter: Counterscreen for JMJD2E Inhibitors: qHTS Assay for Inhibitors of Formaldehyde Dehydrogenase (FDH); shares compounds with JMJD2A Tudor inh; Potency, µM (top dose mostly 56.7 µM), without a hit: at the top dose activity, negative = inhibition, usual class: inhibitors; FDH enzyme assay, NADH fluorescence kinetic; 140 compounds, 10% hits
JMJD2E MALDI inh: MALDI-TOF-MS Assay for Inhibitors of Human Jumonji Domain Containing 2E (JMJD2E); Potency, µM, usual class: inhibitors; 45 compounds, 90% hits; shares compounds with JMJD2A Tudor inh; recombinant JMJD2E demethylation, MALDI-TOF-MS;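 active = compounds whose IC50 for blocking JMJD2E demethylation is below 100 µM; inconclusive = dose dependent effect but IC50 above 100 µM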
* marks the source's active call; other numbers are inactive results; [ ] = dose if it differs, or a comment. Unless noted, calls come from the whole dose curve; as a rule, active = well fitted curve in the direction sought with a large enough effect; inconclusive = small, poorly fitted or top-dose-only effect, or another doubt; inactive = no such curve, though single readings can be large; an effect the other way counts as inactive or inconclusive.

Results for Oc1cc(Nc2ccncc2)cc2cccnc12 ?
G9a block: -27%[12.7 µM]; JMJD2A Tudor inh: 20µM*; BAZ2B block: 4µM*; HP1b binding inh: 41%; JMJD2E inh-1: 25µM*; JMJD2E inh-2: 25µM*; FDH counter: -9%; JMJD2E MALDI inh: 20*

What do the screens show for `COc1ccc(CCNC(=O)c2cc(-c3ccccc3)nc3ccccc23)cc1OC`?
G9a block: -34%[59 µM]; JMJD2A Tudor inh: -19%; BAZ2B block: -4%; HP1b binding inh: 19%

What do the screens show for `Oc1cc(Nc2cccnc2)cc2cccnc12`?
G9a block: -1%[12.7 µM]; JMJD2A Tudor inh: 45µM*; BAZ2B block: 7.9µM*; HP1b binding inh: 44%; JMJD2E inh-1: 32µM*; JMJD2E inh-2: 32µM*; FDH counter: -18%; JMJD2E MALDI inh: 30*

How did Oc1cc(NCCc2cccnc2)cc2cccnc12 do in these assays?
G9a block: -47%[12.7 µM]; JMJD2A Tudor inh: 40µM*; BAZ2B block: 5.6µM*; HP1b binding inh: 54%; JMJD2E inh-1: 32µM*; JMJD2E inh-2: 32µM*; FDH counter: -27%; JMJD2E MALDI inh: inconclusive

How did CCOc1ccc(S(=O)(=O)N2CCC(C(=O)NC3CCCC3)CC2)cc1 do in these assays?
G9a block: 15%; JMJD2A Tudor inh: -6%; Sfp PPTase inh: 3%; BAZ2B block: 2%; HP1b binding inh: 13%

Results for COc1ccc(-c2nc3ccccc3c(=O)n2Cc2ccccc2)cc1COc1ccc(NC(C)=O)cc1 ?
JMJD2A Tudor inh: -10%

What do the screens show for `Oc1ccc(/C=C/c2ccccc2F)c2cccnc12`?
JMJD2A Tudor inh: inconclusive; JMJD2E inh-1: 11µM*; JMJD2E inh-2: 5.8µM*; FDH counter: -18%; JMJD2E MALDI inh: 37*

Results for CCCCC(=O)Nc1ccc(C(=O)NNC(=O)CCc2ccccc2)cc1 ?
G9a block: 21%[2.33 µM]; JMJD2A Tudor inh: -15%; Sfp PPTase inh: 2%; BAZ2B block: -2%; HP1b binding inh: 13%

Results for Cc1ccc2nc(N(CCCN(C)C)C(=O)CN3C(=O)c4ccccc4C3=O)sc2c1 ?
G9a block: inconclusive; JMJD2A Tudor inh: inconclusive; Sfp PPTase inh: 2%; BAZ2B block: inconclusive; HP1b binding inh: -2%[57 µM]

Results for Oc1ccc(/C=C/c2ccccc2)c2cccnc12 ?
JMJD2A Tudor inh: inconclusive; JMJD2E inh-1: 10µM*; JMJD2E inh-2: 4.1µM*; FDH counter: -27%; JMJD2E MALDI inh: 24*

How did C=CCOc1cccc(C2C(C(=O)c3ccco3)=C(O)C(=O)N2CCN2CCOCC2)c1 (stereo unspecified) do in these assays?
G9a block: -27%[12.7 µM]; JMJD2A Tudor inh: inconclusive; Sfp PPTase inh: -15%; BAZ2B block: inconclusive; HP1b binding inh: 48%

Assay outcomes: PubChem BioAssay, National Center for Advancing Translational Sciences (NCATS)
